Screens (PubChem)
CF NFkB block: blocks PAF-induced NF-kB reporter in cystic fibrosis cells; KKLEB NF-kB-GFP reporter, GFP fluorescence overnight; inhibition, % at 5 µM; hit rate 0.86% among 360,000; AID 588850;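 active = at least 50% inhibition at 5 µM, scaled per plate between neutral and stimulator controls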;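 also: PAF is a Pseudomonas aeruginosa culture filtrate used as stimulus; plate controls were PAF-stimulated DMSO wells for no effect and unstimulated DMSO wells for full effect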
TWEAK Fn14 block: blocks TWEAK-Fn14 interaction in a reporter cell assay | inhibition, % at 10 µM | hit rate 2% among 360,000 | TWEAK-stimulated Fn14 reporter cells, luciferase luminescence, 8 h; in the data active = inhibition above about 50%
Peg3 promoter: inhibitors of Peg3 promoter; HeLa PEG-Prom luciferase reporter, luminescence, overnight; inhibition, % at 20 µM; hit rate 1.7% among 360,000;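 active = inhibition of at least 50% at 20 µM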
TROY NFkB inh: inhibitors of TROY-dependent NF-kB signaling. inhibition, % at 10 µM. Q293 LMP1-TROYcd NF-kB luciferase reporter, 4 h. hit rate 0.98% among 360,000;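 active = compounds whose plate-normalised and pattern-corrected inhibition of the luciferase reporter signal at the single screening dose is 50% or more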
KKLEB tox: CF airway cell cytotoxicity counter-screen; KKLEB CF airway cells viability, ATPlite luminescence, overnight; stronger effect = lower value; cells stimulated with P. aeruginosa culture filtrate; activity change (cytotoxicity), % at 5 µM; AID 602141; hit rate 0.36% among 360,000;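 active = corrected activity change at or below -50% at 5 µM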
HIF-2a inh: blocks HIF-2a reporter activity; 786-0 RCC cells HIF-2a reporter, luciferase luminescence, overnight; inhibition, % at 18.8 µM; hit rate 0.72% among 360,000;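 active = inhibition of the luminescence signal of 40% or more relative to plate controls, in a single-dose primary screen at 18.75 µM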
Mdm2 MdmX conf: confirmation of inhibitors of human Mdm2/MdmX interaction, set 2; shares compounds with HIF-2a inh; SaOS-2 split-luciferase Mdm2/MdmX complementation, luminescence; inhibition, % at 8 µM; hit rate 99% among 740; AID 504601;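 active = mean inhibition of the luminescence signal across two replicates at or above 26 percent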
Target sequence (O15151 whole entry, looked up): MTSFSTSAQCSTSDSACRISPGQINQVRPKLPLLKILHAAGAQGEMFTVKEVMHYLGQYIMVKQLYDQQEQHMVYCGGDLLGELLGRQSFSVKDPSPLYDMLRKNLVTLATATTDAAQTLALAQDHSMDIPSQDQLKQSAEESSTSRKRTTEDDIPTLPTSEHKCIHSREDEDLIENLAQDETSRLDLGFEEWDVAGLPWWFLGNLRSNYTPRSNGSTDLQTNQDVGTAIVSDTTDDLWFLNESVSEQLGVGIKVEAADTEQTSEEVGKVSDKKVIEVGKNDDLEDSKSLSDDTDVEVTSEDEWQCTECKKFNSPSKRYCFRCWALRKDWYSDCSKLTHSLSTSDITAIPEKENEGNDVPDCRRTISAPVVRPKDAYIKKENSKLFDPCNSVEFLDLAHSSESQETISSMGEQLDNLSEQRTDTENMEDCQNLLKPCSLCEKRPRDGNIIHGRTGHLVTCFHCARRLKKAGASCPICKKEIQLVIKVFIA
Target sequence (Q00987 whole entry, looked up): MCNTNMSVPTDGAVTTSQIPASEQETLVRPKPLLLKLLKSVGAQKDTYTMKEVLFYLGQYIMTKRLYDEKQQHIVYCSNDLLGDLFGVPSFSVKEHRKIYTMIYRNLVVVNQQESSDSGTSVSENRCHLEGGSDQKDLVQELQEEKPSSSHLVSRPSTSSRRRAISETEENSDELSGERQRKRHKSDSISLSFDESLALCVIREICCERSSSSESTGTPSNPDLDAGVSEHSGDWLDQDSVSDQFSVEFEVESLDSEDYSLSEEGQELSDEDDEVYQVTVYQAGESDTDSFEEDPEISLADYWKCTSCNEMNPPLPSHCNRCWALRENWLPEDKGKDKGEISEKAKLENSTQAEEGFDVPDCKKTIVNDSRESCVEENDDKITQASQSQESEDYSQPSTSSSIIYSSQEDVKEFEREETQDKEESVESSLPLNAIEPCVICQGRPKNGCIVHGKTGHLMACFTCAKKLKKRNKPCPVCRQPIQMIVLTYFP
HIF-2a inh conf: HIF-2a inhibition, single concentration confirmation; shares compounds with HIF-2a inh; 786-0 RCC cells, HIF-2a luciferase reporter luminescence, overnight; AID 651580; inhibition, % at 18.8 µM; hit rate 56% among 1,800;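 active = mean inhibition across four replicates of at least 40 percent at the single tested concentration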
HIF-1a cs: inhibits HIF-1a reporter, a counter-screen for HIF-2a inhibitors. shares compounds with HIF-2a inh. MiaPaCa-2 HIF-1a luciferase reporter, desferoxamine, overnight. inhibition, % at 18.8 µM. hit rate 72% among 1,800;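 active = mean inhibition of the reporter signal across four replicates at the single tested dose of 50% or more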
An asterisk follows results filed as active; i = inactive; . = not tested or not shown. In the library only some 4% were active in any assay of this set; here they are far more common.

SMILES | CF NFkB block | TWEAK Fn14 block | Peg3 promoter | TROY NFkB inh | KKLEB tox | HIF-2a inh | others
Cc1cccc(N2CC(c3nc4ccccc4n3C)CC2=O)c1C (configuration not stated) | -2.3 | 3.5 | 3.2 | 14.4 | 0.4 | -1.9
CCOc1ccc(OCc2cccc(C(=O)N3CCCCCC3)c2)cc1 | 10.1 | -15.8 | -85.9 | -46.4 | -7.4 | 44.4* | HIF-2a inh conf=28.3;HIF-1a cs=-70.5
CC(C)C(=O)N1CCN(c2ccc(NC(=O)c3ccc(Br)o3)cc2)CC1 | 4.9 | -17.5 | -5.1 | -15.8 | 8.1 | -18.6
Clc1ccc2nnnc(-c3ccccc3)c2c1 | 6.7 | 20.4 | 17.2 | -5.8 | 2.0 | 83.0* | HIF-2a inh conf=71.2*;HIF-1a cs=103.2*
COc1ccc(C(C)=O)cc1CSc1nnc(C)s1 | -8.3 | 5.7 | -15.3 | 11.4 | 7.3 | -6.4
COc1ccc(CNC(=S)Nc2ccc(-c3ccccc3)cc2)cc1 | -6.9 | 6.6 | -34.4 | 14.7 | -1.6 | -30.0
O=[N+]([O-])c1ccc(Oc2cccc3cccnc23)c([N+](=O)[O-])c1 | -19.5 | 20.3 | -4.8 | -31.2 | -0.1 | 41.2* | HIF-2a inh conf=13.8;HIF-1a cs=-7.6
O=C(CNC(=O)c1ccccc1)NCCCSc1ccccc1 | 13.0 | 5.3 | 4.4 | -14.2 | 0.2 | -2.0
CC(=O)c1ccccc1OCC(O)CN1CCN(CCN2C(=O)c3cccc4cccc(c34)C2=O)CC1 (configuration not stated) | -23.1 | -6.4 | 16.9 | 27.6 | -17.8 | -7.1
CCOC(=O)C1CCN(C(=O)Nc2ccc3snnc3c2)CC1 | -2.4 | 18.3 | 10.2 | 2.9 | 3.5 | 51.6* | HIF-2a inh conf=49.9*;HIF-1a cs=11.6
CCOC(=O)COc1ccc(S(=O)(=O)N2CCN(C(=O)OCC)CC2)cc1 | 2.2 | 8.0 | 8.7 | -4.8 | -5.5 | 17.0
NC(COCc1ccccc1)c1csc(Nc2nccc(C(F)(F)F)n2)n1 (configuration not stated) | -3.3 | -24.1 | -15.8 | 0.4 | -8.8 | 1.9
COC(=O)COc1ccc(S(=O)(=O)N2CCN(c3ccc(F)cc3)CC2)cc1 | 7.8 | -2.3 | -1.2 | 6.0 | 0.3 | 46.2* | HIF-2a inh conf=21.9;HIF-1a cs=4.8
Cc1ccc(-c2csc3ncnc(SCC(=O)O)c23)cc1 | 9.5 | 9.0 | 6.5 | 6.8 | -7.9 | 1.7
COc1ccc(OCC(O)CNC(C)c2ccccc2)cc1 (configuration not stated) | -3.7 | -0.4 | -5.9 | -2.1 | -12.9 | 18.4
COc1ccccc1N(CC(=O)NCc1ccccc1)S(C)(=O)=O | -11.7 | 15.4 | 16.1 | -0.4 | 7.3 | 17.9
Cc1ccc(-c2nc(NC(=O)c3nn(C)cc3[N+](=O)[O-])sc2C)cc1 | 88.8* | 59.0* | 109.0* | 27.9 | -64.2* | 93.2* | Mdm2 MdmX conf=102.7*;HIF-2a inh conf=85.2*;HIF-1a cs=105.3*
CCc1ccc(N2C(=O)C3CCCN3C2=S)cc1 (configuration not stated) | 10.2 | 9.4 | -28.2 | -13.3 | 5.5 | -30.9
CCC(C)(C#CCN1CCCCC1)OCCC#N (configuration not stated) | 24.7 | -13.5 | -0.8 | -4.8 | 4.4 | 9.5
CC(C)c1nc2sc3c(NCc4ccccc4)ncnc3c2c2c1COC(C)(C)C2 | 36.3 | -49.6 | 9.8 | 5.0 | -28.9 | 1.8
N#C/C(=C\c1ccc(Cl)c([N+](=O)[O-])c1)c1ccccn1 | -3.7 | -27.0 | 93.3* | 10.0 | -2.1 | 42.9* | HIF-2a inh conf=-18.6;HIF-1a cs=94.7*
COc1ccc(/C=C2\SC(=O)N(CCCC(=O)Nc3cc(Cl)ccc3C(=O)O)C2=O)cc1 | -4.3 | 104.0* | 76.1* | 84.5* | -2.1 | 89.5* | HIF-2a inh conf=98.2*;HIF-1a cs=99.3*
COCCNC(=O)Cn1nc(Cc2ccncc2)c2ccccc2c1=O | -2.4 | -11.6 | -6.7 | -0.1 | 3.1 | 15.3
Cc1ccccc1C(=O)N1CCN(c2ccc(NC(=O)c3ccc([N+](=O)[O-])o3)cc2)CC1 | 64.0* | 10.4 | 100.9* | 17.5 | -19.5 | 96.0* | HIF-2a inh conf=-0.2;HIF-1a cs=100.5*
COc1ccccc1NS(=O)(=O)c1ccc2ccccc2c1 | -0.2 | 8.0 | 27.8 | 17.5 | 12.4 | 13.1
SMILES | CF NFkB block | TWEAK Fn14 block | Peg3 promoter | TROY NFkB inh | KKLEB tox | HIF-2a inh | others
O=C(CSc1nc(-c2ccccc2)nc2c1CCCC2)N1CCOCC1 | 13.4 | -12.9 | -5.6 | 0.4 | -12.7 | 14.7
O=C(Nc1ccc2c(c1)OCCO2)c1cc2sccc2n1Cc1ccc(F)cc1 | 3.5 | 49.2 | -142.0 | 7.2 | 3.2 | -115.9
COc1ccc(OCc2n(CC(=O)OC3CC(C)CCC3C(C)C)c3ccccc3[n+]2C)cc1 (configuration not stated) | 64.3* | 41.8 | 100.0* | 47.1 | -52.9* | 95.2* | Mdm2 MdmX conf=102.5*;HIF-2a inh conf=-5.0;HIF-1a cs=102.9*
CCOC(=O)/C(=C\c1cccnc1)C(=O)c1cc(C(C)=O)c(Nc2ccccc2)s1 | 94.6* | 106.1* | 119.3* | 85.7* | 3.0 | 95.5* | Mdm2 MdmX conf=103.0*
COc1ccc(C(=O)Oc2ccc(F)cc2C(=O)/C=C/c2ccc(OC)c(OC)c2)cc1 | 12.5 | 25.8 | 18.6 | 2.5 | -15.3 | 3.7
COc1ccc(Cl)cc1N1C(=O)C2CCCN2C1c1ccccc1F (configuration not stated) | -30.8 | 1.5 | 7.3 | 6.1 | 8.5 | 15.6
NNC(=O)COc1ccc(-c2nccc(-c3ccc(F)cc3)n2)cc1 | -20.7 | 54.9* | -51.2 | 13.7 | 4.5 | 67.8* | HIF-2a inh conf=78.7*;HIF-1a cs=51.5*
COc1cccc(NC(=O)Nc2cc(C(=O)NCC3CCCO3)ccc2N2CC3CC(C2)c2cccc(=O)n2C3)c1 (configuration not stated) | -3.7 | 1.1 | 11.6 | -5.9 | -5.9 | 14.0
Cn1nnnc1Sc1ncnc2scc(-c3ccccc3C(F)(F)F)c12 | 22.3 | 28.2 | 18.4 | 8.8 | -18.3 | 51.0* | HIF-2a inh conf=46.3*;HIF-1a cs=59.0*
CCOC(=O)c1ccc(N=c2sc(C(=O)OC)cc(=O)n2Cc2ccco2)cc1 | 22.6 | 64.2* | 99.9* | 32.0 | -18.5 | 81.8* | HIF-2a inh conf=65.3*;HIF-1a cs=106.4*
COC(=O)c1c(-c2ccc(OC)c(OC)c2)csc1N | -11.7 | 11.4 | -9.4 | -1.2 | 5.2 | 20.5
O=C(C[C@H]1C=C[C@H](NC(=O)c2ccccn2)[C@@H](CO)O1)NCc1cc(F)cc(F)c1 | . | . | . | . | . | 0.1
CC(=O)N(Cc1ccc(F)cc1)C1=C(NCCc2ccccc2)C(=O)c2ccccc2C1=O | 86.4* | 81.7* | 103.1* | 66.4* | -54.8* | 91.4* | Mdm2 MdmX conf=101.2*
CCOc1ccc(Nc2nc(N)nc(CCl)n2)cc1 | 80.5* | 17.6 | 76.6* | -49.1 | -67.7* | -125.1 | Mdm2 MdmX conf=103.5*
CN(CC(=O)Nc1ccc(F)cc1)C(=O)COC(=O)c1nc(Cl)ccc1Cl | 4.9 | 7.6 | 0.5 | -5.3 | -5.5 | 9.2
Cc1ccccc1Cn1nc(C)c(NC(=O)c2cc3n(n2)C(C(F)F)CC(C(F)F)N3)c1C (configuration not stated) | -5.9 | -6.2 | 9.5 | -8.1 | 8.1 | 14.3
